Results taken from PubChem BioAssay AID1159580 (chemical genetic matrix, 2015).
In all, about 5,500 compounds went through this assay and about 2,000 (36%) were called active. About 18% were inconclusive and are not listed. Cut-off read from the data, not from the text of the source: active = normalized growth mostly below about 0.91 (no sharp cut-off); inconclusive = no clear call, values can overlap the other calls; inactive = mostly above about 0.92. The list shows a part of the results.

Assay: chemical genetic growth profiling, strain panel (AID 1159580);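 note: tested at 20 µM; growth read once vehicle control cultures reached saturation at 30 °C; 1 = growth at the plate median or of vehicle wells; lower values mean less growth of the strain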
Conditions: S. cerevisiae deletion strains, growth OD

Measured: normalized growth

CC(C)c1c(C(=O)c2ccccc2)c(-c2ccccc2)c(-c2ccc(F)cc2)n1CC[C@@H](O)C[C@@H](O)CC(=O)O
inactive: locus YAL030W, strain snc1, hits give low values 0.94 | locus YBR009C, strain hhf1, hits give low values 0.924 | locus YBR171W, strain sec66, hits give low values 0.984 | locus YCL011C, strain gbp2, hits give low values 0.942 | locus YCL069W, strain vba3, hits give low values 0.934 | locus YDL005C, strain med2, hits give low values 0.987 | locus YDL040C, strain nat1, hits give low values 0.99 | locus YDR001C, strain nth1, hits give low values 0.957 | locus YDR159W, strain sac3, hits give low values 0.882 | locus YDR195W, strain ref2 1.04 | locus YDR297W, strain sur2, hits give low values 0.946 | locus YDR335W, strain msn5, hits give low values 0.919 | locus YDR392W, strain spt3, hits give low values 1.01 | locus YEL037C, strain rad23, hits give low values 0.935 | locus YEL061C, strain CIN8 (second series), hits give low values 0.955 | locus YER016W, strain bim1, hits give low values 0.949 | locus YER111C, strain swi4, hits give low values 0.981 | locus YER155C, strain BEM2 (second series), hits give low values 0.917 | locus YGL167C, strain pmr1, hits give low values 1 | locus YGL173C, strain kem1, hits give low values 0.907 | locus YGL227W, strain vid30, hits give low values 0.962 | locus YGL240W, strain doc1, hits give low values 0.981 | locus YJL095W, strain BCK1 (second series), hits give low values 0.957 | locus YJL115W, strain asf1, hits give low values 0.953 | locus YJL129C, strain trk1, hits give low values 0.916 | locus YJL164C, strain tpk1, hits give low values 0.922 | locus YJL166W, strain qcr8, hits give low values 0.926 | locus YKL160W, strain elf1, hits give low values 0.921 | locus YKR026C, strain gcn3, hits give low values 0.952 | locus YKR091W, strain srl3, hits give low values 0.98 | locus YLL026W, hits give low values 0.937 | locus YLL041C, strain sdh2, hits give low values 0.981 | locus YLR027C, strain aat2, hits give low values 0.933 | locus YLR258W, strain gsy2, hits give low values 0.932 | locus YLR262C, strain YPT6 (second series), hits give low values 0.973 | locus YLR320W, strain mms22, hits give low values 0.899 | locus YLR342W, strain FKS1, hits give low values 0.94 | locus YLR384C, strain iki3, hits give low values 0.959 | locus YML120C, strain ndi1, hits give low values 0.93 | locus YMR058W, strain fet3, hits give low values 0.909 | locus YMR129W, hits give low values 0.946 | locus YMR205C, strain PFK2, hits give low values 0.946 | locus YNL071W, strain lat1, hits give low values 0.939 | locus YNL209W, strain ssb2, hits give low values 0.939 | locus YNL248C, strain rpa49, hits give low values 1.02 | locus YNL322C, strain KRE1 (second series), hits give low values 0.977 | locus YNR049C, strain mso1, hits give low values 0.952 | locus YOR080W, strain dia2, hits give low values 0.939 | locus YOR106W, strain vam3, hits give low values 0.877 | locus YOR265W, strain rbl2, hits give low values 0.95 | locus YOR290C, strain snf2, hits give low values 0.895 | locus YPL078C, strain atp4, hits give low values 0.908 | locus YPL106C, strain sse1, hits give low values 1.11 | locus YPL240C, strain hsp82, hits give low values 0.971

COc1cc2c(cc1OC)C(C)N(C(=O)c1sc3ccccc3c1Cl)CC2 (stereo not given)
inactive: locus YAR019C, strain CDC15, hits give low values 0.981 | locus YBL105C, strain PKC1, hits give low values 0.975 | locus YBR135W, strain CKS1, hits give low values 0.97 | locus YBR136W, strain MEC1, hits give low values 0.975 | locus YBR160W, strain CDC28, hits give low values 0.968 | locus YDL017W, strain CDC7, hits give low values 0.98 | locus YDL028C, strain MPS1, hits give low values 0.982 | locus YDL101C, strain DUN1, hits give low values 0.982 | locus YDL108W, strain KIN28, hits give low values 0.974 | locus YDL132W, strain cdc53, hits give low values 0.974 | locus YDL214C, strain PRR2, hits give low values 0.928 | locus YDR052C, strain DBF4, hits give low values 0.989 | locus YDR054C, strain cdc34, hits give low values 0.972 | locus YDR226W, strain ADK1, hits give low values 0.975 | locus YDR477W, strain SNF1, hits give low values 0.934 | locus YER123W, strain YCK3, hits give low values 0.9 | locus YER133W, strain GLC7, hits give low values 0.936 | locus YFL009W, strain cdc4, hits give low values 0.972 | locus YFL029C, strain CAK1, hits give low values 0.968 | locus YFR003C, strain YPI1, hits give low values 0.978 | locus YFR019W, strain FAB1, hits give low values 0.943 | locus YFR028C, strain CDC14, hits give low values 0.977 | locus YGR040W, strain KSS1, hits give low values 0.899 | locus YGR052W, strain FMP48, hits give low values 0.981 | locus YGR092W, strain DBF2, hits give low values 0.921 | locus YHR030C, strain SLT2, hits give low values 0.93 | locus YHR079C, strain IRE1, hits give low values 0.933 | locus YHR082C, strain KSP1, hits give low values 0.958 | locus YHR205W, strain SCH9, hits give low values 0.976 | locus YIL147C, strain SLN1, hits give low values 0.984 | locus YJL095W, strain BCK1, hits give low values 0.947 | locus YJL128C, strain PBS2, hits give low values 0.955 | locus YJL157C, strain FAR1, hits give low values 0.912 | locus YJR016C, strain ILV3, hits give low values 0.97 | locus YJR066W, strain TOR1 (second series), hits give low values 0.891 | locus YJR066W, strain TOR1, hits give low values 0.983 | locus YKL048C, strain ELM1, hits give low values 0.928 | locus YKL067W, strain YNK1, hits give low values 0.943 | locus YKL101W, strain HSL1, hits give low values 0.897 | locus YKL193C, strain SDS22, hits give low values 0.981 | locus YKL203C, strain TOR2, hits give low values 0.959 | locus YLR113W, strain HOG1, hits give low values 0.865 | locus YLR133W, strain CKI1, hits give low values 0.916 | locus YLR403W, strain SFP1, hits give low values 0.906 | locus YML070W, strain DAK1, hits give low values 0.912 | locus YMR001C, strain CDC5, hits give low values 0.975 | locus YMR205C, strain PFK2 (second series), hits give low values 0.948 | locus YMR277W, strain FCP1, hits give low values 0.978 | locus YNL006W, strain LST8, hits give low values 0.99 | locus YNL020C, strain ARK1, hits give low values 0.922 | locus YNL161W, strain CBK1, hits give low values 0.97 | locus YNL183C, strain NPR1, hits give low values 0.948 | locus YNL207W, strain RIO2, hits give low values 0.978 | locus YNL222W, strain SSU72, hits give low values 0.966 | locus YNL307C, strain MCK1 (second series), hits give low values 0.911 | locus YOL078W, strain AVO1, hits give low values 0.972 | locus YOL136C, strain PFK27, hits give low values 0.906 | locus YOR061W, strain CKA2, hits give low values 0.914 | locus YOR119C, strain RIO1, hits give low values 0.982 | locus YOR231W, strain MKK1, hits give low values 0.891 | locus YOR329C, strain SCD5, hits give low values 0.978 | locus YPL031C, strain PHO85, hits give low values 0.927 | locus YPL153C, strain RAD53, hits give low values 0.905 | locus YPL204W, strain HRR25, hits give low values 0.905 | locus YPL209C, strain IPL1, hits give low values 0.968 | locus YPL256C, strain CLN2, hits give low values 0.894 | locus YPR025C, strain CCL1, hits give low values 0.976 | locus YPR106W, strain ISR1, hits give low values 0.963 | locus YPR111W, strain DBF20, hits give low values 0.949 | strain NNK1, hits give low values 0.972 | strain TSCII, hits give low values 0.969
